Hits are enriched below; roughly 2.5% of the tested compounds scored in any of these assays.
NSD2 inh: NSD2 (human) methyltransferase inhibition | AID 743445 | O96028 | 0.54% of 310,000 active | inhibition, % at 12.5 µM | NSD2 peptide methylation, AlphaScreen, 120 min; in the data active means inhibition above about 50%
RAD52 inh: RAD52 (human) annealing inhibition; P43351; recombinant RAD52 DNA annealing, FRET fluorescence; inhibition, % at 18.7 µM; AID 651710; 0.46% of 360,000 active;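 active means every replicate showing at least 50% inhibition; inconclusive means mean inhibition at least 50% but not in every replicate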
Target sequence (P43351 whole entry, looked up): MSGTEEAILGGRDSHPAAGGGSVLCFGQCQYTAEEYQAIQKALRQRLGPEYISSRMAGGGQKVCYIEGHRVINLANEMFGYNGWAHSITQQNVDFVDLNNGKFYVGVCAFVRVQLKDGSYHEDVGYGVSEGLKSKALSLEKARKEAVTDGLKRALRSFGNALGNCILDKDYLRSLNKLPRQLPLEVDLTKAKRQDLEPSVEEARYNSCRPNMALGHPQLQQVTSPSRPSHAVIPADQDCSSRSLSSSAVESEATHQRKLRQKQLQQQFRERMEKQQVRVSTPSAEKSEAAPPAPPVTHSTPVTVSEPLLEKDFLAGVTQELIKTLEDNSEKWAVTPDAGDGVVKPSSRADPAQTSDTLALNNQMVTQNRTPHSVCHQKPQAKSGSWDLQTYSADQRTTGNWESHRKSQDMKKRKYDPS
Casp6 inh: blocks human caspase-6 cleavage activity | P55212 | purified caspase-6, Z-VEID-R110 cleavage fluorescence | inhibition, % at 12.5 µM | 0.53% of 350,000 active | AID 686996;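 active means mean inhibition across replicates at least about 35%, with every replicate also reaching that limit, limit read from the data; inconclusive means only one of the two criteria met; inactive means neither criterion met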
Target sequence (P55212 24-179 limits assumed): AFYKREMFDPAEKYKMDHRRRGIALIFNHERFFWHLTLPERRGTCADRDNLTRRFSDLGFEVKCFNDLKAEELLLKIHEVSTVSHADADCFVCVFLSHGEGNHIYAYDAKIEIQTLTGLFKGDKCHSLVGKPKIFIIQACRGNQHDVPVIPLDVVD
Target sequence (P55212 194-293 limits assumed): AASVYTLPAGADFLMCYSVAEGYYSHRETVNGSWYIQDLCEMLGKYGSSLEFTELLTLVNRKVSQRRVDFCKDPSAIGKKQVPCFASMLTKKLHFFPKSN
Ecoli rRNA inh: selective bacterial rRNA inhibition in E. coli; E. coli WT GFP vs humanized-ribosome RFP mutants, fluorescence, 24 h; active compounds read low; DMSO median 0, no signal -100; GFP signal change (wild-type ribosome), % (test concentration not listed); 1.6% of 350,000 active; AID 720706;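 active means significant combined selectivity score with lowered wild-type GFP, culture density cut under 30%, mutant RFP and density less affected; inactive means any of these conditions unmet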
AF4-AF9 inh: MLL-AF4/AF9 protein interaction inhibition; P42568; AlphaScreen, biotin-AF4 peptide binding to FLAG-AF9; inhibition, % at 10 µM; 0.47% of 350,000 active; AID 651704;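 active means every replicate reaching a set inhibition limit, whatever the replicate mean, cut at about 25% in these data; inconclusive means mean inhibition reaches that limit but some replicates miss it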
AID977621: growth inhibition of wild-type GFP E. coli, dose response, H69 mutant RFP, cherry-pick | AID 977621 | shares compounds with Ecoli rRNA inh | E. coli wild-type GFP strain growth, fluorescence, 24 h | 1,900 tested, under 10 active | activity change, negative = inhibition at 50 µM;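 active means Wild-type ribosome reporter drop at least double the humanized mutant ribosome reporter drop, growth loss under a set limit; inconclusive means no clear call, values can overlap the other calls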;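 further: wild-type GFP and H69 mutant RFP strains grown together 50/50 in each well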
AID977628: growth of wild-type and h24-humanized E. coli strains – h24 mutant RFP vs wild-type GFP, cherry-pick, dose response; shares compounds with Ecoli rRNA inh; E. coli WT GFP strain growth, fluorescence, 24 h; activity change, negative = inhibition at 50 µM; 1,900 tested, under 10 active;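 active means compound lowering the normal-ribosome reporter at least twice as much as the humanized-ribosome reporter, growth loss under a set limit; inconclusive means no clear call, values can overlap the other calls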;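 further: wild-type GFP and h24 humanized RFP strains co-cultured 1 to 1 per well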
AlphaScreen art: interferes with AlphaScreen signal, flagging NSD2 false positives. shares compounds with NSD2 inh. AlphaScreen artifact counterscreen, preloaded methylated H4 peptide. AC35, µM (titrated, usually from 10 µM). 9.4% of 1,500 active. AID 1053174; call rule not given here
Of the large screens only hits and unclear results are named; the others gave an inactive call (follow-up assays come after a bar, where shown).

Cc1nnc(N/N=C\c2ccc(-c3cccc(C(=O)O)c3)o2)n1N	NSD2 inh 95 | AlphaScreen art inactive
CCN1CCN(c2ncnc3scc(-c4ccc(OC)cc4)c23)CC1	NSD2 inh 64 | AlphaScreen art inactive
CC1(C)C=C2C(=NN(c3ccccc3)C(N)=C2C#N)CO1	NSD2 inh 100, Casp6 inh 84 | AlphaScreen art inactive
COc1cccc(NC(=O)N[C@H]2CC[C@H](CC(=O)NCc3ccncn3)O[C@H]2CO)c1	none (no result: NSD2 inh)
CC1=NOC(=O)/C1=C/c1ccc(O)c(Br)c1	none
CCOc1ccccc1N1CCN(Cc2cccc(OC)c2O)CC1	none (no result: RAD52 inh, Casp6 inh, Ecoli rRNA inh, AF4-AF9 inh)
CCCCCNc1nc(NCCCO)c(C#N)c2c1CN(C)CC2	NSD2 inh 51.3 (no result: RAD52 inh, Casp6 inh, Ecoli rRNA inh, AF4-AF9 inh) | AlphaScreen art inactive
CN(C)S(=O)(=O)c1ccc2oc(SCC(=O)NCC(F)(F)F)nc2c1	Ecoli rRNA inh -14 (no result: AF4-AF9 inh) | AID977621 inconclusive | AID977628 inactive
O=[N+]([O-])c1ccc(-[n+]2nc(-c3ccccc3)nn2-c2ccccc2)cc1	NSD2 inh 81, Ecoli rRNA inh -22 | AID977628 inconclusive | AlphaScreen art 0.91µM
CC(=O)NCCOc1nc(N2CCCCC2)nc(N2CCCCC2)n1	Ecoli rRNA inh -25 | AID977621 inactive | AID977628 inactive
O=C(NC1(O)C(=O)c2ccccc2C1=O)c1ccc(C(F)(F)F)cc1	NSD2 inh 108 | AlphaScreen art inactive
CC(Cc1c[nH]c2ccccc12)C(=O)NCc1ccco1 (centres undefined)	NSD2 inh 63, Casp6 inh 42 | AlphaScreen art inactive
Cc1ccc(NC(=S)N2CCC(NC(=O)c3ccc(F)cc3)CC2)cc1	NSD2 inh 61 | AlphaScreen art inactive
COc1ccc(NC(=O)c2nc[nH]c2C(=O)N(C)Cc2ccccc2)cc1	Ecoli rRNA inh -19.1 (no result: NSD2 inh) | AID977621 inconclusive
Cc1cccc(N(CC(=O)NC(C)(C)C)C(=O)CS(=O)CC(=O)Nc2ccc3c(c2)OCO3)c1 (centres undefined)	NSD2 inh 52 | AlphaScreen art inactive
O=C1N[C@H](Cc2ccccc2)COCc2cn(nn2)CC[C@H]1Cc1cccc(Cl)c1	none (no result: NSD2 inh, RAD52 inh, Casp6 inh, AF4-AF9 inh)
COc1ccc(-n2nc(C(=O)NCc3ccco3)c3c4ccccc4n(C)c3c2=O)cc1	none
CO[C@H]1CN(C)C(=O)c2ccc(NC(=O)c3ccccc3F)cc2OC[C@@H](C)N(CC2CC2)C[C@@H]1C	none (no result: NSD2 inh)
CC1=CC(=C2C(=O)c3ccccc3C2=O)C=C(C)O1	none (no result: RAD52 inh, Casp6 inh, Ecoli rRNA inh, AF4-AF9 inh)
COc1ccc(OC)c(C(=O)Nc2c(O)ccc3ccccc23)c1	NSD2 inh 52 (no result: Ecoli rRNA inh) | AlphaScreen art inactive
COc1cc(/C=N/N2CCN(C3c4ccccc4-c4ccccc43)CC2)cc(OC)c1OC	NSD2 inh 143.6 | AlphaScreen art inactive
COc1ccc(O)c(/C=N/Nc2nc3ccccc3[nH]2)c1	none
CCC(C)NCCOCCOc1ccc(Cl)c(C)c1C (centres undefined)	none (no result: Ecoli rRNA inh)
COc1ccc(-n2ncc3c(NCCCn4ccnc4)ncnc32)cc1	NSD2 inh 121 (no result: AF4-AF9 inh) | AlphaScreen art inactive
CC(C)NC(=O)N[C@@H]1CC[C@@H](CCNC(=O)C2CCC2)O[C@H]1CO	none (no result: NSD2 inh)
CCCc1nc2sc3ccccc3c(=O)c2c(=O)n1Cc1ccccc1	NSD2 inh 61 (no result: AF4-AF9 inh) | AlphaScreen art inactive
COCC(=O)Nc1ccc2c(c1)OC[C@H](C)N(CC1CC1)C[C@@H](C)[C@H](OC)CN(C)C2=O	none (no result: NSD2 inh, Casp6 inh)
O=C(O)CC(C(=O)O)N1C(=O)/C(=C/C=C/c2ccco2)SC1=S (centres undefined)	NSD2 inh active, Casp6 inh 80.6 | AlphaScreen art inactive
CN(C)c1ccc(N=c2sc3ccccc3n2C)cc1	NSD2 inh 57 (no result: RAD52 inh, Casp6 inh, Ecoli rRNA inh, AF4-AF9 inh) | AlphaScreen art 8.9µM
Cc1ccc(C(=O)NC2(O)C(=O)c3ccccc3C2=O)cc1C	NSD2 inh 110 | AlphaScreen art inactive
C=CCOC(=O)[C@H]1[C@@H]2C(=O)O[C@@H](c3ccccc3)[C@@H](c3ccccc3)N2[C@@H](c2ccc(OCCOC(=O)[C@H]3C[C@H]4C(=O)N[C@@H](CC(C)C)C(=O)N4[C@H]3c3ccc(O)cc3)cc2)[C@]12C(=O)Nc1ccccc12	none (no result: NSD2 inh, Ecoli rRNA inh)
C[C@@H]1CN([C@H](C)CO)C(=O)c2cccc(NC(=O)C3CC3)c2O[C@H]1CN(C)C(=O)Nc1cccc2ccccc12	none (no result: NSD2 inh)
C[C@H](CO)N1C[C@H](C)[C@H](CN(C)CC2CCCCC2)Oc2c(NS(=O)(=O)c3cn(C)cn3)cccc2C1=O	none (no result: NSD2 inh, Casp6 inh, AF4-AF9 inh)
CN(C)CCCN1C(=O)c2cccc3c([N+](=O)[O-])ccc(c23)C1=O	NSD2 inh 71 (no result: RAD52 inh, Casp6 inh, Ecoli rRNA inh, AF4-AF9 inh) | AlphaScreen art inactive
NC(=O)c1sc2nnc(-c3ccccc3)c(-c3ccccc3)c2c1N	Ecoli rRNA inh -29 (no result: AF4-AF9 inh) | AID977628 inactive
COc1cc(/C=C/C(=O)OCC(=O)NNC(=O)c2cc(Cl)ccc2OC)ccc1O	NSD2 inh 63.0 | AlphaScreen art inactive
Nc1[nH]n2c(=O)cc(-c3ccccc3)nc2c1N=Nc1ccccc1	none (no result: RAD52 inh, Casp6 inh, Ecoli rRNA inh, AF4-AF9 inh)
Cc1cc(N)n(-c2ccc([N+](=O)[O-])cc2)n1	none
O=C(CN1CCCC1)N1c2ccccc2Sc2ccc(C(F)(F)F)cc21	none (no result: RAD52 inh, Casp6 inh, Ecoli rRNA inh, AF4-AF9 inh)
Nn1cnnc1N/N=C/c1ccc(Cl)c([N+](=O)[O-])c1	NSD2 inh 116 | AlphaScreen art inactive
CCCNC(=O)N1[C@H](CN(C)C(C)=O)[C@@H](c2ccc(C3=CCCC3)cc2)[C@@H]1CO	none (no result: NSD2 inh)
Cc1cccc(Oc2ccc(NC(=O)c3ccccc3C(=O)O)cc2)c1	Ecoli rRNA inh -22.6 | AID977621 inactive | AID977628 inconclusive
COc1ccc(-n2c(N)c(C(=O)NCc3ccco3)sc2=S)cc1	none (no result: RAD52 inh, Casp6 inh, Ecoli rRNA inh, AF4-AF9 inh)
CCc1cccc(CC)c1NC(=O)Cn1c(-c2ccc(F)cc2)noc1=O	Ecoli rRNA inh -17 | AID977621 inactive | AID977628 inactive
CO[C@H]1CN(C)C(=O)c2cc(NC(=O)Nc3ccc(Cl)c(Cl)c3)ccc2OC[C@@H](C)NC[C@@H]1C	none (no result: NSD2 inh, Casp6 inh, AF4-AF9 inh)
NC(=O)c1oc2ccc(Cl)cc2c1N	NSD2 inh 94.7 (no result: RAD52 inh, Casp6 inh, Ecoli rRNA inh, AF4-AF9 inh) | AlphaScreen art inactive
CNC[C@@H]1Oc2ncccc2C(=O)N(C)C[C@H]1C	none (no result: NSD2 inh, RAD52 inh, Casp6 inh, AF4-AF9 inh)
C[C@H](CO)N1C[C@H](C)[C@H](CN(C)Cc2ccc(Cl)c(Cl)c2)Oc2ccc(NC(=O)CCN3CCOCC3)cc2C1=O	none (no result: NSD2 inh)
Cc1ccc(Cl)cc1N1CCN(C(=O)c2ccc3nc[nH]c3c2)CC1	NSD2 inh 51, Ecoli rRNA inh -45 | AID977621 inactive | AlphaScreen art inactive
COCC(=O)Nc1ccc2c(c1)OC[C@@H](C)N(C(=O)c1ccncc1)C[C@H](C)[C@H](OC)CN(C)C2=O	none (no result: NSD2 inh)

Compound activity as filed in PubChem BioAssay.
